40 compounds from PubChem BioAssay (Tox21) can be followed below.

A number with no mark means an inactive call. Entries that show only a call come without a potency. Activity calls are given as the source filed them. Calls come from the whole dose curve; as a rule, active = well fitted activation curve with a large enough effect in the repeat runs; inconclusive = weak or mixed curves; inactive = flat fitted curve, though single readings scatter.

The nature of the experiment: Caspase-3/7 induction in CHO-K1 cells by small molecules, qHTS assay (AID 1346980). Note: nearly all actives have a fitted effect of over 15% in size. To be noted: CHO-K1 caspase-3/7 induction, Caspase-Glo luminescence, 17 h; series mostly up to 92.4 µM. The text has this: National Center for Advancing Translational Sciences [NCATS]
NIH Chemical Genomics Center [NCGC]
U.S. Environmental Protection Agency [EPA]
National Institutes of Environmental Health Sciences [NIEHS]
National Toxicology Program [NTP]
Apoptosis is a process of programmed cell death and plays a central role in the development of multicellular organisms. It is a highly regulated process and induces cell death by activating caspases, which are the members of cysteine aspartic acid-specific protease (caspase) family. Caspases involved in apoptosis are classified by their mechanism of action as initiator caspases (caspase-2, -8, -9 and -10) and executioner caspases (caspase-3, -6, and -7). Inhibition of apoptosis results in number of cancers, autoimmune diseases, inflammatory diseases and viral infection. To identify small molecule compounds that induce apoptosis, a homogeneous, luminescent Caspase-Glo 3/7 assay was used. Wild type CHO-K1 cells were used to screen Tox21 libraries for identifying caspase-3/7 activity inducers.
CHO-K1 cells were dispensed at 1,500 per well in 5uL of culture medium into white solid bottom 1536-well plates (Corning Life Sciences, Corning, NY) using a Multidrop Combi (Thermo Scientific, Waltham, MA) dispenser. The assay plates were incubated at 37 C and 5% CO2 for 5hr, and then 23nL of compounds dissolved in DMSO and positive control were transferred using a Pintool station (Wako, San Diego, CA). The assay plates were incubated at 37C and 5% CO2 for 17hr. For caspase-3/7 activity read, 4uL of Caspase-Glo 3/7 reagent (Promega Corporation, Madison, WI) was added to each well of the assay plates using Flying Reagent Dispenser (FRD, Aurora Discovery, San Diego, CA) and incubated the assay plates at room temperature for 30min. The luminescence signal was quantified using a ViewLux plate reader (Perkin Elmer, Shelton, CT).
In general terms: qHTS replaces the single test concentration by a dilution series.
Take `CCOC(=O)C(F)(F)F`: the Potency entry is “inactive”.

In the case of `O=C(Nc1ccc(S(=O)(=O)N2CCOCC2)cc1)c1cc(Cl)ccc1NS(=O)(=O)c1ccc(Cl)s1`, the Potency entry was “inactive”. Take `COc1cc2c(cc1OC)C(C(C(=O)N(CCc1ccc(OC)c(OC)c1OC)CCc1ccc(OC)c(OC)c1OC)c1ccccc1)=NCC2` (stereo not given): the Potency result was “inactive”. In the case of `O=C(O)c1ccc(-n2nc(-c3ccccc3O)nc2-c2ccccc2O)cc1`, the Potency entry was “inactive”. On the same count and under the same terms, in the case of `CN1C[C@H]2c3ccccc3Oc3ccc(Cl)cc3[C@@H]2C1` it was “inactive”; in that of `CC(C)CC(=O)C1C(=O)c2ccccc2C1=O`, “inactive”; in that of `CCC(C)O` (stereo not given), “inactive”. As for `O=C(CS)Nc1ccccc1`, the Potency entry is “inactive”. Turning to `c1ccc(C(O[C@H]2CCCN(CCc3ccc4c(c3)OCO4)C2)c2ccccc2)cc1`, the Potency result was “inactive”. Same read-out and setting: the value for `O=C(Cl)c1cc(C(=O)Cl)cc(C(=O)Cl)c1` was “inactive”; that for `CCCCCCCN` was “inactive”.

`CCn1cc(C(=O)O)c(=O)c2cnc(N3CCNCC3)nc21`: the Potency entry is “inactive”.

On to `Cc1cccc(C)c1OCC(=O)N[C@@H](Cc1ccccc1)[C@@H](O)C[C@H](Cc1ccccc1)NC(=O)[C@H](C(C)C)N1CCCNC1=O`, for which the Potency entry is “inactive”. As to `Cc1[nH]c(C)c(Cl)c(=O)c1Cl`, the caspase-3/7 activation is -0.964% [at 19 µM]. In the case of `CN(C)c1ccc(C(c2ccccc2)c2ccc(N(C)C)cc2)cc1`, the Potency result was “inactive”. On to `COc1cc(Cl)c(OC)cc1N`, for which the Potency entry was “inactive”. On to `OC(CN1CCC(Cc2ccc(F)cc2)CC1)c1ccc(Cl)cc1` (stereo not given), for which the Potency entry was “inactive”. Regarding `C[N+]1(C)CCC(OC(=O)C(O)(c2ccccc2)C2CCCC2)C1` (stereo not given), the Potency result was “inactive”. For the compound `CCO[Si](CCCCl)(OCC)OCC`, the Potency entry was “inactive”. The same measure, in the same setting: the value for `COc1ccc2cccc(CCNC(C)=O)c2c1` was “inactive”.

With `Cc1cccc(C)c1NC(=O)CN(CC(=O)O)CC(=O)O`, the Potency entry is “inactive”. The same measure, in the same setting: the value for `Nc1cccc(S(=O)(=O)c2cccc(N)c2)c1` was “inactive”.

Consider `CCCCCCCC/C=C\CCCCCCCC(=O)OCC`, for which the Potency result is “inactive”.

Regarding `CCOC(=O)NCCOc1ccc(Oc2ccccc2)cc1`, the Potency result is “inactive”.

For `CN(C)CCCN1c2ccccc2Sc2ccccc21`, the Potency entry is “inactive”. Still for that read-out and setting: in the case of `CC(C)(C)Cl` it was “inactive”; in that of `O=S(=O)(Oc1ccc(Cl)cc1)c1ccccc1`, “inactive”; in that of `CCOC(=O)COC(=O)c1cc(Oc2ccc(C(F)(F)F)cc2Cl)ccc1[N+](=O)[O-]`, “inactive”.

As for `Cn1c(=O)cc(Oc2ccc(F)cc2F)c2cnc(NCC(C)(C)O)nc21`, the Potency result is “inactive”. As to `CCCCC/C=C\C/C=C\CCCCCCCC(=O)NC(C)c1ccccc1` (stereo not given), the Potency entry was “inactive”. On to `Cc1nn(C)c(Oc2ccccc2)c1/C=N/OCc1ccc(C(=O)OC(C)(C)C)cc1`, for which the Potency entry was “inactive”. On to `S=C([S-])NCCNC(=S)[S-].[Mn+2]`, for which the Potency entry is “inactive”. As to `NCC(=O)CCC(=O)O`, the Potency entry is “inactive”.

Consider `CCCCCCCC#N`, for which the Potency result is “inactive”. As for `CCO[C@H](Cc1ccc(OCCc2ccc(OS(C)(=O)=O)cc2)cc1)C(=O)O`, the Potency entry was “inactive”.

For `CCCCNc1ccc(C(=O)OCCOCCOCCOCCOCCOCCOCCOCCOCCOC)cc1`, the Potency result is “inactive”.

Regarding `O=C(NCC1CN(c2ccc(N3CCOCC3=O)cc2)C(=O)O1)c1ccc(Cl)s1` (stereo not given), the Potency entry was “inactive”. As for `O=C1[C@H]2CCCC[C@H]2C(=O)N1CCCCN1CCN(c2nsc3ccccc23)CC1`, the Potency entry was “inactive”. Consider `Brc1c2ccccc2c(Br)c2ccccc12`, for which the caspase-3/7 activation is -0.773% [at 8.39 µM]. Consider `CCCCCCCCCc1ccc(OCCOCCO)cc1`, for which the Potency result is “inactive”.
